Inconclusive results are not listed. Active and inactive are the calls of the source. Calls follow the shape of the dose curve; as a rule, active = well fitted cell-killing curve with a large enough effect in the repeat runs; inconclusive = weak or mixed curves, or effect the other way; inactive = no such curve, though single readings can be large or run the other way.
Assay: qHTS assay to identify small molecule antagonists of the glucocorticoid receptor (GR) signaling pathway - cell viability counter screen (AID 720693); also: nearly all actives have a fitted effect of over 55% in size
Conditions: GR-bla HeLa viability, CellTiter-Glo luminescence, 18 h, with 5 nM dexamethasone present; series mostly up to 58.5 µM
Source text: National Center for Advancing Translational Sciences [NCATS]
NIH Chemical Genomics Center [NCGC]
U.S. Environmental Protection Agency [EPA]
National Institutes of Environmental Health Sciences [NIEHS]
National Toxicology Program [NTP]
U.S. Food and Drug Administration [FDA]
The Glucocorticoid receptor (GR) is one of the members of the nuclear receptor family of ligand-dependent transcription factors. GR plays a critical role in carbohydrate, protein and lipid metabolisms and programmed cell death. CellSensor GR-bla HeLa cell line (Invitrogen) contains a beta-lactamase reporter gene under the control of the glucocorticoid response element stably integrated into HeLa cells, a cervical cancer cell line that expresses glucocorticoid receptor. The activation of the reporter gene under culture conditions can be detected by fluorescence intensity. This cell line has been used to screen the Tox21 10K compound library and to identify the compounds that inhibit the GR signaling. The cytotoxicity of the Tox21 compound library against the GR-bla HeLa cell line was tested in parallel by measuring the cell viability using CellTiter-Glo assay in the same wells.
Tox21 Assay Protocol Summary:
The GR-bla HeLa cells were dispensed at 1500 cells/5 ul/well in 1536-well black wall/clear bottom plates using a Multidrop Combi (ThermoFisher Scientific, Waltham, MA) dispenser. After the assay plates were incubated at a 37 C/5% CO2 incubator for 4 hours, 23 nL of compounds dissolved in DMSO, positive controls or DMSO only was transferred to the assay plate by a pintool station (Kalypsys, San Diego, CA), followed by addition of 1 uL of dexamethasone (5 nM, final concentration in the well). The plates were incubated at 37 C for 18 hours. After 1 uL of LiveBLAzerTM B/G FRET substrate was added using a Flying Reagent Dispenser (Aurora Discovery, San Diego, CA), the plates were incubated at room temperature (RT) for 2 hours, and fluorescence intensity was measured by an Envision plate reader (PerkinElmer, Shelton, CT). After measurement of bla assay, 3 ul CellTiter-Glo (Promega, Madison, WI) was added to measure the cytotoxicity and the plates were then incubated at RT for 30 min. The luminescence was measured using a ViewLux (Perkin Elmer) plate reader.

Row | SMILES | outcome
1 | CCCCCCCCCCCCCCCCOP(=O)([O-])OCC[N+](C)(C)C | inactive
2 | O=C1CCN(c2ccccc2)N1 | inactive
3 | C=CCCC=C | inactive
4 | COC(=O)c1ccc2cc(C(=O)OC)ccc2c1 | inactive
5 | Cc1ccc([N+](=O)[O-])c(N)c1 | inactive
6 | CC(C)CC(=O)OCc1ccccc1 | inactive
7 | CC(C)C(=O)OCC(C)(C)C(O)C(C)C (stereo not given) | inactive
8 | C=CCCCCCCCCO | inactive
9 | OCCN(CCO)CCN(CCO)CCO | inactive
10 | O=C(CC(=O)C(F)(F)F)c1ccccc1 | inactive
11 | CCN(O)CC | inactive
12 | CC1(C)O[C@@H]2C[C@H]3[C@@H]4CCC5=CC(=O)CC[C@]5(C)[C@@]4(F)[C@@H](O)C[C@]3(C)[C@]2(C(=O)CCl)O1 | inactive
13 | O=C(O)[C@@H](O)[C@H](O)[C@H](O)[C@@H](O)C(=O)O | inactive
14 | c1ccc(CN(CC2=NCCN2)c2ccccc2)cc1 | inactive
15 | NC1=NCC2c3ccccc3Cc3ccccc3N12 (stereo not given) | inactive
16 | CC(C)=CCC[C@](C)(O)[C@@H]1CC=C(C)CC1 | inactive
17 | O=CCCc1ccccc1 | inactive
18 | CCCCNC(=S)NCCCC | inactive
19 | CCCCN1C[C@H](O)[C@@H](O)[C@H](O)[C@H]1CO | inactive
20 | CNCCC(Oc1ccccc1OC)c1ccccc1 (stereo not given) | inactive

Row | SMILES | outcome
21 | Cc1c(-c2ccccc2)oc2c(C(=O)OCCN3CCCCC3)cccc2c1=O | inactive
22 | CCC(=O)c1ccc2c(c1)N(CCCN(C)C)c1ccccc1S2 | inactive
23 | CC(C)C1=CC2=CC[C@@H]3[C@](C)(CCC[C@@]3(C)C(=O)O)[C@H]2CC1 | inactive
24 | CCCCc1ccc2nc(NC(=O)OC)[nH]c2c1 | inactive
25 | Cc1c(N)cccc1N | inactive
26 | CN(C)CCOc1ccccc1Cc1ccccc1 | inactive
27 | OCCN(CCO)c1ccccc1 | inactive
28 | Cc1ccc(C(C)C)cc1O | inactive
29 | Cc1cc(NS(=O)(=O)c2ccc(N)cc2)nc(C)n1 | inactive
30 | CN1CCN(C2=Nc3ccccc3Oc3ccc(Cl)cc32)CC1 | inactive
31 | OCC(CBr)(CBr)CBr | inactive
32 | O=[N+]([O-])c1nccn1CO[C@@H](CO)[C@H](O)CO | inactive
33 | COc1ccccc1OCC(O)COC(N)=O (stereo not given) | inactive
34 | CCCCNCCCC | inactive
35 | CCOC(=O)c1ccccc1O | inactive
36 | C[C@@H]1CN(c2c(F)c(N)c3c(=O)c(C(=O)O)cn(C4CC4)c3c2F)C[C@H](C)N1 | inactive
37 | CN(C)C(=O)NC1(c2ccccc2)CCN(CCC[C@]2(c3ccc(Cl)c(Cl)c3)CCCN(C(=O)c3ccccc3)C2)CC1 | inactive
38 | CCCOCCC | inactive
39 | O=Cc1ccc(F)c(Br)c1 | inactive
40 | CCN[C@H]1CN(CCCOC)S(=O)(=O)c2sc(S(N)(=O)=O)cc21 | inactive

Reference: PubChem BioAssay (Tox21)
